Data reported in PubChem BioAssay AID743320 (Broad Institute, 2014).
Potency and affinity values are given separately. Active and inactive are the calls of the source.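 How the source made its calls: active means signal drop whose fitted half-maximal potency is at most twice the top valid dose tested; inconclusive means flat curve inhibiting 30 to 70 percent, or a poor fit; inactive means the rest.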

Each compound was assayed against Endoplasmic reticulum aminopeptidase 2 (Homo sapiens) (UniProt Q6P179) (assay: inhibition of ERAP2 arginine-AMC cleavage – biochemical, fluorescence plate reader, cherry-picked, set 2, selectivity assay for selective ERAP1 modulator project, dose response (AID 743320)). Details: recombinant ERAP2, Arg-AMC fluorescence, 1 h; series mostly up to 11 µM; activity change, negative = inhibition: at the top concentration.
Chain of Endoplasmic reticulum aminopeptidase 2 (Homo sapiens) (Q6P179 whole entry, looked up): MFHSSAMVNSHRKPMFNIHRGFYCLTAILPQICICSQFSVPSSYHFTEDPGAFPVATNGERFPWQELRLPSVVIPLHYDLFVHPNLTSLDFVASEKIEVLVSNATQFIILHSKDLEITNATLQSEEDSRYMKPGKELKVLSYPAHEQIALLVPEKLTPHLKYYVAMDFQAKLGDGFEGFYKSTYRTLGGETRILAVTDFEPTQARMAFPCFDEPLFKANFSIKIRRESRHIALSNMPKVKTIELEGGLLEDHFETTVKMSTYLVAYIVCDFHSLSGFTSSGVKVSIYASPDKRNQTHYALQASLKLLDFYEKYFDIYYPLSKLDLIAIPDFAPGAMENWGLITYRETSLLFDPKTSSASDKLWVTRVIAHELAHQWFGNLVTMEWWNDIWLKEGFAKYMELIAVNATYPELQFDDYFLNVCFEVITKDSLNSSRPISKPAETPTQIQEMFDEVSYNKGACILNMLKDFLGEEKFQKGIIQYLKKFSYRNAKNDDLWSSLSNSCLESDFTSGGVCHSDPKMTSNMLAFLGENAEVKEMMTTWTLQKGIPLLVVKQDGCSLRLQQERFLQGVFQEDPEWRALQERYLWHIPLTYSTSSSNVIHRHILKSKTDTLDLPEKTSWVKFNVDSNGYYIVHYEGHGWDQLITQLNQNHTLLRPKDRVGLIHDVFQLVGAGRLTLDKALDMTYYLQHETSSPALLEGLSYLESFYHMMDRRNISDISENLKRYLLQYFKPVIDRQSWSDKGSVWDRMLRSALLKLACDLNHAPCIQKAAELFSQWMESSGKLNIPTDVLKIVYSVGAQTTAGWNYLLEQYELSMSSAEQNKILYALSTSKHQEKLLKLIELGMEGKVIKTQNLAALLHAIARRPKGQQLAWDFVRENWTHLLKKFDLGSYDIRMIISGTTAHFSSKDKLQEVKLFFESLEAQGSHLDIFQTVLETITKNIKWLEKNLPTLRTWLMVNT

Activity change, negative = inhibition, inactive:
CNC[C@H]1OCCCC[C@@H](C)Oc2ccc(NS(=O)(=O)c3ccc(C)cc3)cc2C(=O)N([C@@H](C)CO)C[C@H]1C 1.54%
COc1ccc(S(=O)(=O)N(C)C[C@@H]2Oc3ncccc3C(=O)N([C@H](C)CO)C[C@@H]2C)cc1 11.3% [at 5.6 µM]
CCCN(C)C[C@@H]1OCCCC[C@@H](C)Oc2ccc(NS(=O)(=O)c3cccs3)cc2C(=O)N([C@H](C)CO)C[C@@H]1C 11%
C[C@@H]1CCCCO[C@@H](CN(C)CC2CC2)[C@@H](C)CN([C@H](C)CO)C(=O)c2cc(NS(=O)(=O)c3cccs3)ccc2O1 14.7%
C[C@@H]1CCCCO[C@H](CN(C)C)[C@H](C)CN([C@H](C)CO)C(=O)c2cc(NS(=O)(=O)c3ccc(Cl)cc3)ccc2O1 16.7%
Cc1cc(=O)oc2c(CN3CCN(C)CC3)c(O)c(Cl)cc12 12%
O=C(C[C@@H]1CC[C@@H]2[C@H](COC[C@H](O)CN2C(=O)Nc2cccc(Cl)c2)O1)N1CCCCC1 2.69%
CCCN(C)C[C@@H]1OCCCC[C@@H](C)Oc2ccc(NS(=O)(=O)c3ccc(C)cc3)cc2C(=O)N([C@H](C)CO)C[C@@H]1C 6.04% [at 10 µM]
CCC(=O)N(C)C[C@H]1Oc2ncc(C#Cc3ccncc3)cc2C(=O)N([C@H](C)CO)C[C@H]1C -5.99%
COc1ccc(S(=O)(=O)Nc2ccc3c(c2)C(=O)N([C@@H](C)CO)C[C@H](C)[C@H](CN(C)C)OCCCC[C@@H](C)O3)cc1 5.02%
COc1ccc(CN(C)C[C@H]2OCCCC[C@@H](C)Oc3ccc(NS(=O)(=O)c4cccs4)cc3C(=O)N([C@@H](C)CO)C[C@H]2C)cc1 2.79%
COc1ccc(CN(C)C[C@@H]2OCCCC[C@@H](C)Oc3ccc(NS(=O)(=O)c4cccs4)cc3C(=O)N([C@H](C)CO)C[C@@H]2C)cc1 10.9%
Cc1ccc2nc3c(cc(C(=O)NCc4ccccc4)c(=N)n3CCCn3ccnc3)c(=O)n2c1 182%
C[C@H](CO)N1C[C@H](C)[C@H](CN(C)Cc2ccncc2)Oc2c(NC(=O)Nc3ccc(C(F)(F)F)cc3)cccc2C1=O 4.68%
COc1ccc(CN(C)C[C@H]2OCCCC[C@@H](C)Oc3ccc(NS(=O)(=O)c4cccs4)cc3C(=O)N([C@H](C)CO)C[C@H]2C)cc1 3.67%
Cc1ccccc1-c1ccc2c(c1)O[C@@H](CN(C)Cc1ccc(C(=O)O)cc1)[C@@H](C)CN([C@@H](C)CO)S2(=O)=O 0.523%
CCCN(C)C[C@@H]1OCCCC[C@@H](C)Oc2ccc(NS(=O)(=O)c3ccc(C)cc3)cc2C(=O)N([C@@H](C)CO)C[C@@H]1C 6.28% [at 5 µM]
Cc1c(O)ccc2c(CN3CCN(Cc4ccccc4)CC3)cc(=O)oc12 408%
C[C@@H]1CN([C@H](C)CO)C(=O)c2cccc(NC(=O)Nc3ccccc3)c2O[C@@H]1CN(C)Cc1ccc(C(=O)O)cc1 23.3%
C[C@@H]1CCCCO[C@H](CN(C)Cc2ccc(C(=O)O)cc2)[C@@H](C)CN([C@H](C)CO)C(=O)c2cc(NC(=O)Nc3ccc(C(F)(F)F)cc3)ccc2O1 2.62%
COc1ccc(CN(C)C[C@@H]2OCCCC[C@@H](C)Oc3ccc(NS(=O)(=O)c4cccs4)cc3C(=O)N([C@H](C)CO)C[C@H]2C)cc1 1.04%
C[C@@H]1CCCCO[C@@H](CN(C)Cc2ccccc2)[C@@H](C)CN([C@H](C)CO)C(=O)c2cc(NS(=O)(=O)c3cccs3)ccc2O1 12.1% [at 5.6 µM]
C[C@@H]1CCCCO[C@@H](CN(C)Cc2ccccc2)[C@H](C)CN([C@H](C)CO)C(=O)c2cc(NS(=O)(=O)c3cccs3)ccc2O1 6.39%
CCCN(C)C[C@@H]1OCCCC[C@@H](C)Oc2ccc(NS(=O)(=O)c3ccccc3)cc2C(=O)N([C@H](C)CO)C[C@@H]1C 16%
COc1cccc(S(=O)(=O)N(C)C[C@@H]2Oc3ncccc3C(=O)N([C@H](C)CO)C[C@@H]2C)c1 4.98%
Cc1ccccc1-c1ccc2c(c1)O[C@@H](CN(C)Cc1ccc(C(=O)O)cc1)[C@@H](C)CN([C@H](C)CO)S2(=O)=O 8.67%
O=C(CSc1cn[nH]n1)Nc1cccc(C(=O)O)c1 13.8%
C[C@@H]1CCCCO[C@@H](CN(C)S(C)(=O)=O)[C@@H](C)CN([C@@H](C)CO)C(=O)c2cc(NS(=O)(=O)c3ccc(Cl)cc3)ccc2O1 9.01%
C[C@@H]1CCCCO[C@@H](CN(C)C)[C@@H](C)CN([C@@H](C)CO)C(=O)c2cc(NS(=O)(=O)c3ccc(Cl)cc3)ccc2O1 2.17%
